The supplement of paper PMC10338343
± gives the standard deviation. In all, about 8,200 sequences were measured (“pre-steady-state target cleavage rate”: median about 0.024, highest 2% from about 1.3 on). The full list was thinned out, with the highest values kept by preference.

Test system: MIWI (PIWIL1) piRISC loaded with L1MC piRNA (30 nt)
Experiment: pre-steady-state target cleavage rate (min^-1); MIWI and MILI are mouse PIWI proteins and EfPiwi is from a freshwater sponge; tags in brackets are library labels; higher = faster piRNA-guided slicing of the target
Details: guide: L1MC piRNA 5'p-UAACUAAAUACUAUGCAAGCUGUAGGUCCU
Experimental: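 Cleave-'n-Seq: a library of target RNAs (target site embedded in constant flanks, ACAGCATTCCGCGTTAGTGATATCCG... 5' flank; DNA-blocked outside the site) at 0.1 nM was incubated with 1 nM active mouse MILI or MIWI piRISC (synthetic 5'-monophosphorylated piRNA guide) with or without 500 nM mouse GTSF1 at 33 °C for 1 min to 16 h. Uncleaved targets were sequenced and normalised to non-target controls, and the pooled three trials were fitted to a burst-and-steady-state model to give the pre-steady-state cleavage rate (min^-1; k3 is constrained to at most 1e-4). Sequence is the target site only; target names encode pairing extent (gX:gY) and contiguous / 1-mismatch / 2-mismatch / bulge geometry. Fits with R² ≤ 0 are excluded.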

[1] = auxiliary factor: 500 nM mouse GTSF1
[2] = auxiliary factor: none (no GTSF1)

| Sequence | pre-steady-state target cleavage rate [1] | pre-steady-state target cleavage rate [2] |
| --- | --- | --- |
| UCGACCUACAGCUUGCAUAGAUUUUAGUAA | 0.124 ± 0.023 | – |
| UCCUGGAUCAGCUUGCAUAGUCUUUAGUUA | 0.841 ± 0.035 | 0.0552 ± 0.012 |
| UCGACCUACAGCUUGCUUAGUAUUUAGUAA | 1.02 ± 0.068 | 0.0176 ± 0.005 |
| UCCUGCUACAGCUUGGAAAGUAUUUAGUUA | 0.903 ± 0.053 | 0.00754 ± 0.0024 |
| UCCUGGUACAGCUUGCAUAGUUUUUAGUAA | 0.177 ± 0.037 | 0.0195 ± 0.0054 |
| UCGACCUACAGCUUGCUUAGUAUAUAGUUA | 0.879 ± 0.063 | 0.0168 ± 0.004 |
| UCCUCAUACAGCUUGCAUAGUAUUUAGUUA | 1.47 ± 0.054 | 0.0664 ± 0.01 |
| UCCUGGAACAGCUUGCAUGUAUUUAGUUA | 0.103 ± 0.015 | 0.00591 ± 0.0032 |
| UCCUCCUACUGCUUGCAUAGUAUAUAGUUA | 0.472 ± 0.026 | 0.0228 ± 0.0045 |
| UGGACCUACACCUUGCUUAGUAUUUAGUUA | 1.1 ± 0.062 | 0.0262 ± 0.0061 |
| UCGACCGACAGCUUGCAUAGUAUUUAGUUA | 1.41 ± 0.05 | 0.0741 ± 0.012 |
| UGGACCUACAGCUUGCUUAGUAUUUAGUAA | 1.03 ± 0.073 | 0.0335 ± 0.0097 |
| AGGACCUACCAGCUUGCAUAGUAUUUAGUUA | 1.17 ± 0.069 | 0.0704 ± 0.014 |
| UCCUGGUACAGAUUGCAUAGUAUUUAGUUA | 0.58 ± 0.071 | 0.0178 ± 0.0046 |
| AGGUCCUACAGCUUGCAUAGUAUUUACAAA | 0.428 ± 0.076 | 0.00841 ± 0.003 |
| UCCACCUACAGCUUACAUAGUAUUUAGUUA | 0.753 ± 0.034 | 0.0222 ± 0.0039 |
| UCGACGCUACAGCUUGCAUAGUAUUUAGUUA | 1.27 ± 0.063 | 0.094 ± 0.022 |
| UGGACCAUGAGCUUGCAUAGUAUUUACAAA | 0.159 ± 0.021 | 0.00423 ± 0.0026 |
| AGCACCUACAGCUUGCAUAGUAUUUACUUA | 1.4 ± 0.24 | – |
| UCGACCUACAGCUUGGUUAGUAUUUUCAAA | 0.0241 ± 0.0089 | – |
| UGGACCUACAGCUUGCAUAGUAUUUAUUA | 0.126 ± 0.015 | 0.00594 ± 0.0034 |

| Sequence | pre-steady-state target cleavage rate [1] | pre-steady-state target cleavage rate [2] |
| --- | --- | --- |
| UCCUGGAUGUCCUUGGAUAGUAUUUUGUUA | 0.0668 ± 0.017 | – |
| UCCUGGUACUGCUUGGAUAGUAUUUAGUUA | 0.391 ± 0.078 | 0.0193 ± 0.0036 |
| UCGACGUACAGCUUGCAAAGUAUUUAGUUA | 1.26 ± 0.043 | 0.0364 ± 0.0077 |
| UGGAGCAACAGCUUGCAUAGUAUUUAGUUA | 1.39 ± 0.044 | 0.0851 ± 0.016 |
| UCCAGCAACAGCUUGCAUAGUAUUUAGUUA | 1.19 ± 0.049 | 0.0797 ± 0.014 |
| AGCACCUACAGCUUGGAUAGUAUUUAGUUA | 0.99 ± 0.049 | 0.0433 ± 0.0065 |
| UCCACCUUCAGCUUGCAAAGUAUUUAGUUA | 1.17 ± 0.038 | 0.0305 ± 0.0063 |
| UCGACGUACAGCUUGCAUAGUAUUUAGUUA | 1.56 ± 0.046 | 0.0711 ± 0.011 |
| UCCUGGAACAGCUUGCAUAGUUUUUUGUUA | 0.197 ± 0.025 | 0.0238 ± 0.0057 |
| UGGACCUACAGCCUUGCAUAGUAUUUAGUUA | 1.21 ± 0.081 | 0.0496 ± 0.0085 |
| UCCUGGAUGUGCUUGCAUACUAUUUAGUUA | 0.0877 ± 0.01 | 0.0191 ± 0.0037 |
| AGGACCAUCAGCUUGCAUAGUAUUUAGUUA | 1.3 ± 0.048 | 0.0926 ± 0.017 |
| AGGACCUAAGCUUGCAUAGUAUUUAGUUA | 1.05 ± 0.071 | 0.0685 ± 0.013 |
| UCCUCCUACAGCUUAGCAUAGUAUUUAGUUA | 1.31 ± 0.054 | 0.0108 ± 0.0023 |
| UCCUCCUACAGGAUGCAUAGUAUUUACAAA | 0.253 ± 0.041 | – |
| UCCUCCUACACCUUCCAUAGUAUUUAGUUA | 0.0661 ± 0.024 | – |
| UCCUCCUACAGCUUGCAUAGUAAAAAGUUA | 0.231 ± 0.023 | – |
| UCCACCUACGCUUGCAUAGUAUUUAGUUA | 0.998 ± 0.04 | 0.0451 ± 0.0077 |
| UCCACCUACAGCUUGCAUAGUAUUAAGAAA | 0.351 ± 0.054 | – |
| UCCUGGAUCUGCUUGCAUUGUAUUUAGUUA | 0.228 ± 0.037 | 0.0147 ± 0.0049 |
| UCCUGGAUCCAGCUUGCAUAGUAUUUAGUUA | 1.31 ± 0.081 | 0.0546 ± 0.016 |

| Sequence | pre-steady-state target cleavage rate [1] | pre-steady-state target cleavage rate [2] |
| --- | --- | --- |
| UCGACGUACAGCUUGGAUAGUAUUUAGUUA | 1.24 ± 0.042 | 0.0503 ± 0.0083 |
| UCCUGGAACAGCUUGCAAAGUAAUUAGUUA | 0.545 ± 0.038 | 0.0139 ± 0.0055 |
| UCGUCCUACAGCUUGCAUAGUAUUUAGAAA | 0.469 ± 0.042 | 0.00751 ± 0.0029 |
| UCCACCUACAGGUUGCAUAGUAUUUAGUAA | 0.866 ± 0.1 | 0.0134 ± 0.0028 |
| UGGCACCUACAGCUUGCAUAGUAUUUAGUUA | 2.2 ± 0.89 | – |
| UCCUGCUACAGCUCGCAUAGUAUUUAGUUA | 1.14 ± 0.062 | 0.0391 ± 0.0067 |
| UCCUGCUACGCUUGCAUAGUAUUUAGUUA | 1.12 ± 0.08 | 0.0532 ± 0.011 |
| UCGACCUUCAGCUUGCAUAGUAUUUAGAAA | 0.659 ± 0.064 | 0.0103 ± 0.0029 |
| AGAGACCUACAGCUUGCAUAGUAUUUAGUUA | 1.46 ± 0.067 | 0.091 ± 0.017 |
| UCGACCAACAGCUUGCAUAGUAUUUAGUUA | 1.62 ± 0.054 | 0.0825 ± 0.014 |
| UGGUCCUACAGCUUGCAUAGUAUUUUGUUA | 0.679 ± 0.03 | 0.0592 ± 0.011 |
| UCGACGUACAGCUUCCAUAGUAUUUAGUUA | 0.0527 ± 0.011 | 0.00418 ± 0.0013 |
| UCCUGGAUGUCCAUGCAUAGUAUUUUGUUA | 0.00484 ± 0.0039 | – |
| UGGACCUACAGCUUCGAUAGUAUUUAGUAA | 0.307 ± 0.04 | – |
| UGGACCUACAGCAUGCAUAGUAUUUAGAAA | 0.5 ± 0.061 | 0.00651 ± 0.0026 |
| AGGACCUACAGCUUGCAUAGUUAAUUCAAA | 0.786 ± 0.23 | – |
| UCCUCUCUACAGCUUGCAUAGUAUUUAGUUA | 0.797 ± 0.038 | 0.0529 ± 0.0081 |
| UCCUGGAACAGCUUGCAUACAAUUUAGUAA | 0.0102 ± 0.0056 | – |
| UGGACCUACAGCUUGCAUAGUAUUUAGUUUA | 1.56 ± 0.086 | 0.075 ± 0.014 |
| UCCUGCUACAGCUUGCAAACUAUUUAGUUA | 0.363 ± 0.027 | 0.00719 ± 0.0031 |
| UCGUCCUACAGCUUGGAUAGUAUUUAGUUA | 1.56 ± 0.048 | 0.0586 ± 0.0084 |
